Measurements from PubChem BioAssay AID1347147 (National Center for Advancing Translational Sciences (NCATS), 2019).
Inconclusive results are not listed. Values without a mark were called inactive. Active and inactive are the calls of the source. The call rests on the fitted dose curve; in most records, active means well fitted inhibition curve with a large enough effect; inconclusive means small, poorly fitted or top-dose-only effect; inactive means no such curve, though single readings can be large or run the other way.

Target: N-terminal Xaa-Pro-Lys N-methyltransferase 1 (Homo sapiens) (UniProt Q9BV86)
Assay: qHTS Assay for Inhibitors of N-terminal methyltransferase 1 (NTMT1): MTaseGlo Confirmatory Screen, Round 2
Settings: NTMT1 enzyme, MTase-Glo SAH luminescence; series mostly up to 57.4 µM; activity change, negative = inhibition: at the top concentration
Summary of the method: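 Luminescent MTase-Glo readout of SAH formed in 30 min at RT by 125 nM NTMT1, 100 µM SAM and 1 µM SPKRIA substrate, after ~15 min compound preincubation. Percent inhibition versus no-enzyme and DMSO controls was Hill-fitted.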
Potency means the concentration at half of the fitted maximal effect.
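Wherever activity change, negative = inhibition is given: plate controls were DMSO for no effect and no enzyme control for full effect.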

N-terminal Xaa-Pro-Lys N-methyltransferase 1 (Homo sapiens), sequence (Q9BV86 whole entry, looked up): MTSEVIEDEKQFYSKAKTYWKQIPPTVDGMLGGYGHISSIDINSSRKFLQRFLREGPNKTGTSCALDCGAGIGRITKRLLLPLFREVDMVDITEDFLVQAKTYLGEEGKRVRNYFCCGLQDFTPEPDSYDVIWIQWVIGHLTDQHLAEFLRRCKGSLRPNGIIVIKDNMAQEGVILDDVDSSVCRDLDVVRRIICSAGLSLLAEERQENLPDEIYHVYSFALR

Structure (SMILES) | activity change, negative = inhibition | Potency
O=Nc1ccc2oc(=O)ccc2c1 | -21.6% | 
N.N.N.N.N.N.N.N.N.N.N.N.N.N.O.O.[Ru+4].[Ru+5].[Ru+5] |  | 31.6 µM (active)
CN1Cc2c(N)cccc2C(c2ccccc2)C1 (configuration not stated) | -3.77% | 
CSc1ccc(C(=O)c2[nH]c(=O)[nH]c2C)cc1 | 4.55% | 
OCC1OC(n2cnc3c(NCc4ccco4)ncnc32)C(O)C1O (configuration not stated) | 153% | 
COc1cc2nc(N3CCCN(C)CC3)nc(N3CCN(C)CC3)c2cc1OC | 16.4% | 
Cc1cc2c(cc1Cl)N(C(=O)Nc1ccc(Oc3cccnc3C)nc1)CC2 | 8.26% | 
O=C1c2c(O)ccc(O)c2C(=O)c2c(NCCNCCO)ccc(NCCNCCO)c21 |  | 31.6 µM (active)
COc1cc2c(NC3CCN(C)CC3)cc(N3CCCCN(C)CC3)cc2cc1OCCOCCN(C)C | -17.6% | 
Nc1ccnc2c1ncn2[C@@H]1O[C@H](CO)[C@@H](O)[C@H]1O |  | 10 µM (active)
CN1CCN(CCCN2c3ccccc3Sc3ccc(Cl)cc32)CC1 | -16.2% | 
O=C1c2c(O)cc(O)cc2OC(c2ccc(O)c(O)c2)C1O (configuration not stated) | -3.24% | 
COc1ccc(/C=C2\COc3ccc(C)cc3C2=O)cc1O | -3.92% | 
CC(C)NC[C@@H](O)c1ccc(O)c(O)c1 | -15.8% | 
CC(C)NC[C@H](O)c1ccc(O)c(O)c1 |  | inactive
O=c1ccc2ccc(O)c(O)c2o1 | -5.42% | 
C=CCN1CCc2c(cc(O)c(O)c2Br)[C@@H](c2ccccc2)C1 | -14.3% | 
O=S(=O)(c1cccc2c(Cl)cccc12)N1CCCNCC1 | -19.2% | 
COC(=O)[C@H]1[C@H]2C[C@H]3c4[nH]c5ccccc5c4CCN3C[C@H]2CC[C@@H]1O | -3.05% | 

Structure (SMILES) | activity change, negative = inhibition | Potency
N#C/C(=C\c1ccc(O)c(O)c1)C(=O)Nc1ccccc1 | -12.5% | 
CSc1ccc2c(c1)N(CCC1CCCCN1C)c1ccccc1S2 (configuration not stated) | -5.29% | 
CCC(CC)n1ccc2c(C(=O)NCc3c(C)cc(C)[nH]c3=O)cc(C#N)cc21 | -4.86% | 
COc1cccc(OC)c1OCCNCC1CSc2ccccc2O1 (configuration not stated) | -12% | 
CNC(=O)c1cnn(-c2nc(N)c3ncn([C@@H]4O[C@H](CO)[C@@H](O)[C@H]4O)c3n2)c1 | 4.02% | 
Oc1ccccc1O | -6.44% | 
OCCN1CCN(CCCN2c3ccccc3Sc3ccc(Cl)cc32)CC1 | -4.78% | 
C[C@](Cc1ccc(O)c(O)c1)(NN)C(=O)O | -4.63% | 
O=C(O)Cc1ccc(O)c(O)c1 | -6.76% | 
N#C/C(=C\c1ccc(O)c(O)c1)C(=O)NCCc1ccccc1 | -3.64% | 
C=CCN1CCc2c(cc(O)c(O)c2Cl)C(c2ccccc2)C1 (configuration not stated) | -20.8% | 
CCNC(=O)[C@H]1O[C@H](n2cnc3c(N)nc(NCCc4ccc(CCC(=O)O)cc4)nc32)[C@@H](O)[C@@H]1O | -23.9% | 
O=C(/C=C/c1ccc(O)cc1)c1ccc(O)cc1O | -20.7% | 
Clc1nccc2c1ccc1ccccc12 | -14.2% | 
OCC1OC(n2cnc3c(NO)ncnc32)C(O)C1O (configuration not stated) | 272% | 
OCCNc1ncnc2c1ncn2[C@@H]1O[C@@H](CO)[C@H](O)[C@@H]1O | 76.3% | 
OC[C@H]1O[C@@H](n2cnc3cncnc32)[C@H](O)[C@@H]1O |  | 5.62 µM (active)
COC(=O)C1=C(C)NC(C)=C(C(=O)OC)C1c1ccccc1[N+](=O)[O-] | 1% | 
